Assay outcomes deposited in PubChem BioAssay by National Center for Advancing Translational Sciences (NCATS).
In the library only some 0.97% were active in any assay of this set; here they are far more common.
Mm-Cpn inhibitor: inhibitors of Methanococcus maripaludis chaperonin TRiC (MmCpn) | purified Mm-Cpn ATPase, ADP Transcreener TR-FRET | Potency, µM (highest dose often 76.9 µM), for the others: top-dose activity, negative = inhibition, hits mostly inhibitors | 0.031% of 330,000 active | AID 504842; note: potency is the fitted concentration of half-maximal effect; % is set by controls: 0 for no effect and ±100 for the full control effect; nearly all actives have a fitted effect of over 80% in size
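TR-FRET (320 nm excitation; 590 and 665 nm emission) reports ADP made from 10 uM ATP by 25 nM enzyme; compounds were preincubated 10 min, reaction run 30 min, both at 37°C.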
uPA surface inh: inhibitors of cell surface uPA generation | Potency, µM (titrated, usually from 38.3 µM), without a hit: at the highest dose activity change, negative = inhibition, most hits filed as inhibitors | cell surface uPA generation assay, qHTS | AID 540303 | 0.31% of 330,000 active; active = well fitted inhibition curve with a large enough effect; inconclusive = small, poorly fitted or top-dose-only effect; inactive = no such curve, though single readings can be large or run the other way; tested in mouse RAW 264.7 cells; note: potency is the fitted concentration of half-maximal effect; % is set by controls: 0 for no effect and ±100 for the full control effect; nearly all actives have a fitted effect of over 55% in size
Epigenetic derep: epigenetic control regulation, reporter derepression; murine LDR cells, GFP reporter derepression, 30 h; Potency, µM (titrated, usually from 53.9 µM), inactives show top-dose GFP activation, actives largely listed as activators; 0.2% of 280,000 active; note: potency is the fitted concentration of half-maximal effect; % of control where 0% means no effect; nearly all actives have a fitted effect of over 60% in size
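Murine LDR cells carrying a silenced, genomically integrated CMV-driven GFP reporter were exposed to compound for 30 hours at 37 C. After PBS washes, GFP-positive cells (20–120 um objects) were counted by laser-scanning microplate cytometry.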
MBNL1-CUG inh: inhibitors of human MBNL1 binding to CUG repeat RNA | TR-FRET MBNL1-His/biotin-(CUG)12 binding, 665/545 ratio | Potency, µM (doses to about 57.5 µM), for inactives: at the highest dose activity change, negative = inhibition, hits mostly inhibitors | 0.036% of 280,000 active | AID 2675; active = well fitted inhibition curve with a large enough effect in the signal ratio, with a control signal flat, not every such curve was filed as active; inconclusive = small, poorly fitted or top-dose-only effect, or effect the other way, or a change in a side signal; inactive = no such curve, though single readings can be large or run the other way; the % refers to the signal ratio; note: potency is the fitted concentration of half-maximal effect; % is set by controls: 0 for no effect and ±100 for the full control effect
Target sequence (Q9NR56 whole entry, looked up): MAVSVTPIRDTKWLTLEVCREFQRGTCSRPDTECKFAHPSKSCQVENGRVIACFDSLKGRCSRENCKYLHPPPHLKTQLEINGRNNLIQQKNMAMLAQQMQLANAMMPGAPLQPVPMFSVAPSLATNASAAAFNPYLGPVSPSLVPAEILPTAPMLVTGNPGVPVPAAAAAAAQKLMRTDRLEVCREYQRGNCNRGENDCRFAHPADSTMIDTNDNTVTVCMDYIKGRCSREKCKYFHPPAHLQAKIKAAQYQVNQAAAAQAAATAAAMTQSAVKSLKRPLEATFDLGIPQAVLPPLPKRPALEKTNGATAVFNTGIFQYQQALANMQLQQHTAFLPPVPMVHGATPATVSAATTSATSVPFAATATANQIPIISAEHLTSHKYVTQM
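Compounds (final 92 nM to 58 uM) are added to His-tagged MBNL1 and biotin-(CUG)12, then terbium anti-His antibody and streptavidin-XL665 (5 nM final). After 60 min at room temperature, the 665/545 nm ratio is read.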
pAkt inh: blocks phosphorylation of Akt. Neuro2A IGF-stimulated pAkt S473 HTRF, 20 min; hits give low values. activity change, % for hits at 50 µM. 0.32% of 360,000 active; in the data active = activity change below about -80%; inconclusive = mostly about -51% to -80%; note: % is set by controls: 0 for no effect and ±100 for the full control effect
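Single-point screen (50 µM final compound) in Neuro2A cells stimulated 20 min with 6 nM IGF at 37 deg C. After lysis, Ser473-phosphorylated Akt read by HTRF (ex 330 nm, em 615/665 nm) as the 665/615 ratio.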
CCT chaperon mod: changes cytosolic chaperonin activity. purified chaperonin ATPase assay, HTRF ADP detection, 30 min. activity change, % (test concentration not listed), hits read low. 0.3% of 360,000 active; in the data active = activity change below about -30%; note: % is set by controls: 0 for no effect and ±100 for the full control effect
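Enzyme 40 or 20 nM (batch-dependent) in Tris pH 7.4/KCl/MgCl2/DTT; cpd 76 uM single point; ATP 10 uM; 30 min 37 °C; Transcreener ADP HTRF detection, 30 min RT; ratio 665/615.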
* hit, by the source's call; i = inactive; ? = inconclusive; . = not tested or not shown; [ ] = dose if it differs, or a comment. Unless noted, calls come from the whole dose curve; as a rule, active = well fitted curve in the direction sought with a large enough effect; inconclusive = small, poorly fitted or top-dose-only effect, or another doubt; inactive = no such curve, though single readings can be large; an effect the other way counts as inactive or inconclusive.

SMILES	Mm-Cpn inhibitor	uPA surface inh	Epigenetic derep	MBNL1-CUG inh	pAkt inh	CCT chaperon mod
COc1ccc(C(=O)Nc2ccc3ccccc3c2)cc1	-2.7%	5.01µM*	.	48.6%	i	-0.5
O=c1oc2cc(O)ccc2cc1-c1nc(-c2ccc(Cl)c(Cl)c2)cs1	.	.	7.94µM*	.	.	.
CC(C)(C)NC(=O)CSc1nncn1NCc1cccc2ccccc12	1.3%	6.4%	0.0%	-5.4%	-113.2%*	1.8
CCCCCNC(=O)CCn1c(=O)[nH]c2ccccc2c1=O	.	.	-0.3%	.	.	.
CC1(C)Cc2c(c(-c3ccco3)nc3sc4c(NCCCO)ncnc4c23)CO1	-0.6%	?	3.9%	11.7%	i	-42.1*
c1ccc(-n2cnc3cc(NCc4ccncc4)ccc32)cc1	0.8%	1.8%	-0.9%	0.7%	-102.9%*	-25.4
COc1cc(C2C(C#N)=C(N)Oc3cc(C)n(CCc4ccccc4)c(=O)c32)cc2c1OCO2 (stereo not given)	1.9%	5.8%	5.5%	21.6%	-87.9%*	-0.4
C=CCn1cc(CN2CCC(C(=O)Nc3ccc(Oc4cccnc4)cc3)CC2)c(C)n1	-0.8%	4.0%	.	0.6%	i	-31.3*
CCCCN(C(=O)c1cc(S(=O)(=O)N2CCCCCC2)ccc1OC)c1c(N)n(CCC)c(=O)[nH]c1=O	-1.8%	3.5%	.	.	i	0.6
CCN(C(=O)c1cn(C)c(=O)c2ccccc12)c1cccc(C)c1	.	.	3.5%	.	.	.
Cc1ccc2c(c1)C(=O)C(=O)N2Cc1ccc(OC(C)C)cc1	.	.	4.8%	.	.	.
CCN(Cc1ccccc1)c1ccc(/C=C(\C#N)c2ccccn2)cc1	0.5%	-3.0%	?	1.1%	i	-0.9
NC(=O)c1ccc(Cc2ncc(C(F)(F)F)cc2Cl)s1	-21.7%	-0.7%	-1.3%	5.3%	-106.1%*	0.1
CCOc1ccc(C2CC(=O)Nc3nc(SCc4ccccc4C)[nH]c(=O)c32)cc1OC (stereo not given)	.	.	-3.2%	.	.	.
CCCN(C(=O)Cn1c(=O)oc2cc(Cl)ccc21)c1ccc(C(C)C)cc1	.	.	-4.8%	.	.	.
Fc1ccccc1-n1c(-c2ccc3ccccc3n2)n[nH]c1=S	0.0%	1.3%	0.9%	20.9%	i	-1.2
COc1cc(C(=O)Nc2cccc(-c3nnc(-c4ccco4)o3)c2)ccc1OC(C)=O	2.7%	-11.5%	3.2%	-12.0%	i	0.4
CCS(=O)(=O)N1CCN(S(=O)(=O)c2ccccc2)CC1	0.7%	0.9%	-4.6%	-7.3%	i	-0.2
Cc1ccc2nc(SCC(=O)Nc3ccc4sc(C)nc4c3)c(C#N)cc2c1	-0.6%	-5.4%	5.62µM*	24.7%	i	-1.6
C[C@H](CCC(=O)O)[C@H]1CC[C@@H]2[C@H]3[C@@H](CC[C@@]21C)[C@]1(C)CC[C@H](O)C[C@@H]1C[C@@H]3O	.	.	4.1%[16.9 µM]	.	.	.
O=C(Nc1ccc2c(c1)OCO2)C1CCCN(S(=O)(=O)c2cccs2)C1 (stereo not given)	-1.1%	-0.6%	3.4%	-6.0%	i	2.7
Oc1nc(Nc2cccc(Cl)c2)sc1/C=C1\C=Nc2ccccc21	1.0%	?	0.0%	-9.1%	i	2.8
CCOC(=O)c1c(NC(=O)c2cccs2)sc2c1CCC2	?	11.8%	6.7%	-8.5%	i	-32.6*
COC(=O)CSc1nnc(CSc2nc(C)cc(C)n2)n1Cc1ccco1	0.5%	0.9%	1.1%	-1.1%	-96.6%*	0.4
CCOC(=O)c1[nH]c(=O)[nH]c1CSc1nc(C)cc(C)n1	-6.9%	4.6%	?	-9.1%	i	2.0
SMILES	Mm-Cpn inhibitor	uPA surface inh	Epigenetic derep	MBNL1-CUG inh	pAkt inh	CCT chaperon mod
Cc1cn(C2OC(COC(=O)c3ccccc3)C(OC(=O)c3ccccc3)C2OC(=O)c2ccccc2)c(=O)[nH]c1=O (stereo not given)	0.1%	0.8%	-1.0%	7.2%	i	-1.3
Cc1ccc(-c2nc3ccc(Cl)cc3n2OC(C)C(=O)O)cc1 (stereo not given)	0.4%	-2.5%	-0.9%	-3.5%	i	-55.3*
Cc1c(C(=O)NCc2ccc(N(C)C)cc2)oc2c1-c1nn(Cc3cccc(Cl)c3)cc1CC2	.	.	1.4%	.	.	.
Cc1cc2nc(SCC(=O)Nc3nonc3C)c3c(c2cc1C)CCCC3	-0.2%	11.6%	-2.5%	0.9%	-91.4%*	-0.1
C(=N\Nc1ccc2ccccc2n1)/c1ccc2c(c1)OCCO2	0.2%	2.24µM*	3.1%	7.6%	i	0.9
O=C(Nc1ccc(NC(=O)c2cccs2)c(Cl)c1)c1ccco1	3.1%	1.6%	1.0%	7.4%	i	-0.5
Cc1ccc(C(=O)c2c3ccc([N+](=O)[O-])cc3[n+]([O-])n2CCCC(N)=O)cc1	-0.4%	?	.	.	i	-0.3
CCN(CC)C1CCN(C(=O)c2ccc3nc(Cc4ccc(OC)cc4)oc3c2)C1 (stereo not given)	0.4%	-13.6%	.	8.9%	.	-68.5*
CCN(CC)C(=O)c1[nH]cnc1C(=O)N[C@@H](CCCCNC(=O)OC(C)(C)C)C(=O)OC(C)(C)C	.	22.6%	0.0%	-0.7%	i	-30.8*
CCOC(=O)c1c(C)[nH]c(C(=O)OCC(=O)N2CC(C)OC(C)C2)c1C (stereo not given)	1.4%	2.7%	2.0%	-1.5%	-130.2%*	1.1
COc1ccnc(CSC(N)=Nc2ccccc2OC)c1	1.4%	-0.4%	3.55µM*	-3.5%	i	-1.3
COc1nccnc1NS(=O)(=O)c1ccc(NC(=S)NC(=O)c2ccc(F)cc2)cc1	0.4%	1.1%	-0.2%	-25.5%	i	2.1
CCOc1ccc(NC(=O)c2ccccn2)cc1	0.4%	1.58µM*	-2.0%	-5.4%	i	-5.4
CCOCCSc1nc2c(c(=O)[nH]c(=O)n2C)n1CCCc1ccccc1	0.5%	-3.3%	-0.2%	-0.6%	-113.6%*	-2.0
O=C(Nc1ccc2ccccc2n1)c1ccccc1Cl	2.6%	?	.	-9.7%	i	-2.7
Cc1cccc(C)c1NC(=O)c1ccc(-c2ccc(Cl)cc2Cl)o1	1.4%	5.1%	2.9%	5.0%	-115.4%*	0.6
CC(C)(C)c1nc2ccc(NS(=O)(=O)c3ccc(F)c(F)c3F)cc2[nH]1	-0.4%	-2.7%	.	5.4%	i	-2.0
O=C(NCc1ccccn1)C1CCN(Cc2cnn(-c3ccccc3)c2-n2cccc2)CC1	-0.5%	1.1%	3.1%	-2.7%	.	1.2
CCCOc1cccc(C(=O)Nc2ccc3c(c2)OCCO3)c1	1.8%	10µM*	.	-2.6%	i	-1.4
Cc1nc2nc(C)c(CCC(=O)N3CCN(c4ccccn4)CC3)c(C)n2n1	0.7%	.	0.0%	0.1%	i	-0.1
Cc1nc(NC(=O)CCl)sc1C(=O)N(C)C	-1.1%	10µM*	-1.6%	-3.6%	i	1.8
CCOc1ccc(NC(=O)C2CC(C)=C(C)CC2C(=O)O)cc1 (stereo not given)	0.6%	5.7%	0.0%	-1.9%	-118.5%*	-2.6
O=C(Cn1c(=O)n(-c2ccccc2)c(=O)c2ccc(C(=O)NCc3ccc4c(c3)OCO4)cc21)Nc1ccc(Br)cc1	.	.	15.8µM*	.	.	.
Cc1ccccc1Oc1cc(-n2ncc(Cl)c(Cl)c2=O)ncn1	-8.0%	2.24µM*	-0.3%	.	i	-2.1
COc1cc(C2C(C#N)=C(N)Oc3c2ccc2ccccc32)ccc1OCC(=O)Nc1ccccc1C (stereo not given)	-15.9%	7.0%	-2.2%	12.4%	-104.1%*	-0.5
